Experimental data: PubChem BioAssay AID1259422 (The Scripps Research Institute Molecular Screening Center, 2018)
In all, about 640,000 compounds went through this assay and about 9,300 (1.5%) were called active. This is one part of a sample in which actives are shown more often than they occur. Cut-off read from the data, not from the text of the source: active = inhibition above about 32%; inactive = the rest.

Test: TEAD-YAP interaction inhibition, primary screen, TEAD-YAP interaction inhibitor project, luminescence, HEK-TIYL cells (AID 1259422);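 note: 0% = median of test compound wells and 100% = reference inhibitor wells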
Conditions: TEAD-Gal4/YAP UAS-luciferase luminescence, at 9.12 µM, active compounds read high

**Q.** Which inhibition does the source give for `COC(=O)C1=C(C)OC(N)=C(C#N)C1c1ccc(OCc2ccccc2)cc1` (stereo not drawn) here?
**A.** -17.6% (inactive)

**Q.** Which inhibition does the source give for `COC(=O)c1ccc(NC(=O)c2ccc(C)o2)cc1` here?
**A.** -47% (inactive)

**Q.** Which inhibition does the source give for `O=C1c2cccnc2C(=O)N1CNc1ccccc1` here?
**A.** 2.66% (inactive)

**Q.** For `O=C(Cc1cccc2ccccc12)Nc1ccccc1-c1nc2ccccc2s1`, which inhibition is on record?
**A.** 4.57% (inactive)

**Q.** With `COc1ccc(S(=O)(=O)N2CCCc3ccccc32)cc1Cl` as the compound, how does the inhibition read?
**A.** 36.9% (active)

**Q.** For `COc1ccccc1NC1=C/C(=N/S(=O)(=O)c2ccc(F)cc2)c2ccccc2C1=O`, which inhibition is on record?
**A.** -21.4% (inactive)

**Q.** For `O=C(CSc1nc2ccccc2s1)NNC(=O)C1CCCO1` (stereo not drawn), which inhibition is on record?
**A.** 1.6% (inactive)

**Q.** Which inhibition does the source give for `COc1ccc(-c2csc(N3CCC(C)CC3)n2)cc1` here?
**A.** -61.1% (inactive)

**Q.** For `COc1cc(C2Nc3ccccc3NC3=C2C(=O)CC(c2ccccc2Cl)C3)cc(Cl)c1O` (stereo not drawn), which inhibition is on record?
**A.** 54.8% (active)

**Q.** With `COc1ccc(-n2nc3c(c2NC(=O)c2cc([N+](=O)[O-])ccc2Cl)CS(=O)C3)cc1` (stereo not drawn) as the compound, how does the inhibition read?
**A.** 41.9% (active)

**Q.** With `COc1cc(C(=O)Nc2ccc3nc(N4CCN(c5ncccn5)CC4)cc(C)c3c2)cc(OC)c1OC` as the compound, how does the inhibition read?
**A.** 22.2% (inactive)

**Q.** For `O=C(Cc1ccsc1)N1CCC[C@@H]2CN(C/C=C/c3ccccc3)CC[C@H]21`, which inhibition is on record?
**A.** -4.71% (inactive)

**Q.** With `CCCC1(C2CCN(C(=O)c3ccc(F)c(F)c3)CC2)NC(=O)N(CC2CCCO2)C1=O` (stereo not drawn) as the compound, how does the inhibition read?
**A.** -9.71% (inactive)

**Q.** With `CC(NC(=O)CSCc1ccccc1Cl)c1ccccc1` (stereo not drawn) as the compound, how does the inhibition read?
**A.** -4.44% (inactive)

**Q.** For `Cc1ccc(Nc2cc(C(=O)O)c3ccccc3n2)cc1`, which inhibition is on record?
**A.** -9.91% (inactive)

**Q.** Which inhibition does the source give for `O=C1/C(=C/c2ccc(-c3ccc([N+](=O)[O-])cc3)o2)C=C(c2ccccc2)N1c1cccc(Br)c1` here?
**A.** 5.51% (inactive)

**Q.** Which inhibition does the source give for `CCOC(=O)C1CCN(c2nc(-c3cccnc3)nc3c2CN(S(C)(=O)=O)CC3)CC1` here?
**A.** 9.38% (inactive)

**Q.** Which inhibition does the source give for `COc1ccc(-c2c(Nc3cccc(C)c3)c(=O)c2=O)cc1` here?
**A.** 4.83% (inactive)

**Q.** Which inhibition does the source give for `C=CCn1c(NCCCN(C)C)cc(=O)n(C)c1=O` here?
**A.** 1.12% (inactive)

**Q.** With `N#Cc1c(NC(=O)c2cc3ccccc3c(=O)o2)sc2c1CCCCC2` as the compound, how does the inhibition read?
**A.** 4.91% (inactive)

**Q.** Which inhibition does the source give for `COc1ccc(S(=O)(=O)NCCN)cc1` here?
**A.** 4.56% (inactive)

**Q.** Which inhibition does the source give for `COc1ccccc1/C=N/NC(=O)c1cc(-c2ccc(C)o2)[nH]n1` here?
**A.** 4.17% (inactive)

**Q.** For `CCOC1=C/C(=C/c2c(N)n3nc(C(C)C)sc3nc2=O)C=CC1=O`, which inhibition is on record?
**A.** 9.9% (inactive)

**Q.** With `CCOC(=O)N1CCN(S(=O)(=O)c2ccc(C(=O)Nc3ccc(F)cc3F)cc2)CC1` as the compound, how does the inhibition read?
**A.** 58.1% (active)

**Q.** Which inhibition does the source give for `O=c1c2ccccc2ncn1CCCCOc1ccccc1F` here?
**A.** 5.72% (inactive)

**Q.** Which inhibition does the source give for `Brc1ccc(N=c2oc3ccccc3cc2-c2nc3ccccc3[nH]2)cc1` here?
**A.** -86.1% (inactive)

**Q.** With `Cc1ccc(-c2cc(C(=O)Nc3ccc(Br)cc3Br)c3ccccc3n2)o1` as the compound, how does the inhibition read?
**A.** -7.27% (inactive)

**Q.** With `CC(C)C[C@@H]1NC(=O)[C@@H]2C[C@H](NC(=O)Nc3ccccc3)CN2C1=O` as the compound, how does the inhibition read?
**A.** 3.71% (inactive)

**Q.** For `Oc1ccc(CCNc2nc(Nc3ccncn3)nc3c2ncn3Cc2ccc(C(F)(F)F)cc2)cc1`, which inhibition is on record?
**A.** -4.85% (inactive)

**Q.** Which inhibition does the source give for `CCOC(=O)/C(N=Nc1cc(C(=O)O)cc(C(=O)O)c1)=C(\C)O` here?
**A.** 8.94% (inactive)

**Q.** For `O=C(COc1ccc(CO)cc1)Nc1ccc(Cl)c(Cl)c1`, which inhibition is on record?
**A.** -15.9% (inactive)

**Q.** With `Clc1ccccc1Nc1nc(N2CCOCC2)c2ccccc2n1` as the compound, how does the inhibition read?
**A.** 0.09% (inactive)

**Q.** With `Cc1cc(Nc2ccc3c(c2)OCO3)nc(Nc2cccc(N(C)C)c2)n1` as the compound, how does the inhibition read?
**A.** 2.34% (inactive)

**Q.** Which inhibition does the source give for `CCc1cc2c(=O)c(-c3ccc4c(c3)OCCCO4)coc2cc1OC` here?
**A.** -34.2% (inactive)

**Q.** For `CCCCCCOC1OC(COC(C)=O)C(OC(C)=O)C(OC(C)=O)C1NC(C)=O` (stereo not drawn), which inhibition is on record?
**A.** 10.2% (inactive)

**Q.** Which inhibition does the source give for `CC(=O)Nc1ccc(Nc2nc(Nc3ccncn3)nc3c2ncn3-c2ccsc2)cc1` here?
**A.** 6.4% (inactive)

**Q.** Which inhibition does the source give for `COc1ccc(N2CCN(C(CNC(=O)c3cccs3)c3ccc4c(c3)OCO4)CC2)cc1` (stereo not drawn) here?
**A.** -22.3% (inactive)

**Q.** Which inhibition does the source give for `Cc1cccc(N2CC(O)=C(c3nc4ccccc4c(=O)[nH]3)C2=N)c1C` here?
**A.** 46.8% (active)

**Q.** For `Cc1cc(/C=C2/C(=N)N3C=CSC3=NC2=O)c(C)n1-c1ccc(F)cc1`, which inhibition is on record?
**A.** 41.3% (active)

**Q.** For `CCOCCOC(=O)COc1ccc2c(C)cc(=O)oc2c1`, which inhibition is on record?
**A.** 3.62% (inactive)

**Q.** For `Cc1nc2ccccn2c1C(=O)NCc1nc(-c2ccccc2)no1`, which inhibition is on record?
**A.** 36.5% (active)

**Q.** Which inhibition does the source give for `CC(C)(C)NC(=O)c1cnn2c(C(F)(F)F)cc(-c3ccc(F)cc3)nc12` here?
**A.** 6.73% (inactive)

**Q.** For `O=C(NC1CCN(Cc2ccccc2)CC1)c1cccc(Nc2nccc3ccccc23)c1`, which inhibition is on record?
**A.** 2.07% (inactive)

**Q.** Which inhibition does the source give for `Cc1cc(C)c2c(NCc3ccccc3F)n[nH]c2n1` here?
**A.** -16.5% (inactive)

**Q.** With `OC1(c2ccc(F)cc2)CC2CCC(C1)N2c1ncnc2nc[nH]c12` (stereo not drawn) as the compound, how does the inhibition read?
**A.** 1.25% (inactive)

**Q.** Which inhibition does the source give for `Cc1occc1C(=O)Nc1cccc(F)c1` here?
**A.** -4.37% (inactive)

**Q.** For `Cc1cccc(CC(=O)Nc2cnn(-c3cccc(C(=O)N(C)Cc4ccon4)c3)c2)c1`, which inhibition is on record?
**A.** 8.24% (inactive)

**Q.** With `COc1ccccc1OCC(=O)Nc1ncc(Cc2cccc(C)c2)s1` as the compound, how does the inhibition read?
**A.** 3.43% (inactive)

**Q.** Which inhibition does the source give for `COc1cc2nc(/C=C/c3ccco3)oc(=O)c2cc1OC` here?
**A.** 0.76% (inactive)

**Q.** Which inhibition does the source give for `Clc1nc(NCCN2CCOCC2)c2ncn(-c3ccccc3)c2n1` here?
**A.** -5.11% (inactive)

**Q.** For `COc1ccc(C2=NOC(C(=O)NCc3ccco3)C2)cc1OC` (stereo not drawn), which inhibition is on record?
**A.** 46.8% (active)

**Q.** For `O=C(NC1CC1)C1CCN(C(=O)c2sccc2-n2cccc2)CC1`, which inhibition is on record?
**A.** 0.5% (inactive)

**Q.** With `CC(=O)Nc1ccc(Nc2nc(Cl)nc3c2ncn3-c2ccsc2)cc1` as the compound, how does the inhibition read?
**A.** 33.8% (active)

**Q.** With `CN1C(N)=NC(=O)/C1=C\c1ccc2c(c1)OCO2` as the compound, how does the inhibition read?
**A.** -15% (inactive)

**Q.** With `CCOC(=O)c1cc([N+](=O)[O-])sc1NC(=O)c1cc(Cl)sc1Cl` as the compound, how does the inhibition read?
**A.** 1.62% (inactive)

**Q.** Which inhibition does the source give for `O=C(NC1CC1)c1ccc(-c2nc3ccc(C(=O)NC4CCN(Cc5ccccc5)CC4)cc3s2)cc1` here?
**A.** -0.23% (inactive)

**Q.** For `Cc1nc2c(C(=O)NCc3ccc(F)cc3)cnn2c(C)c1Cc1cccc(Cl)c1`, which inhibition is on record?
**A.** 0.57% (inactive)

**Q.** For `C=CCn1c(C)cc(C(=O)CC#N)c1C`, which inhibition is on record?
**A.** -18.5% (inactive)
